Compound activity: PubChem, ICCB-Longwood Screening Facility, Harvard Medical School
fixLJ activator – B. multivorans fixK reporter activation; B. multivorans fixK-promoter GFP reporter, 18 h; stronger effect = higher value; z-score (no concentration beside the values); hit rate 0.3% among 29,000; AID 1918990;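 active means replicate mean overnight rise in green fluorescent reporter signal, 3 or more SD over negative controls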
Numbers stand for hits; - = inactive; ! = not confirmed by another sample. The full list was thinned out, with hits kept by preference.

SMILES | fixLJ activator
CC(C)C1C=CCN1S(=O)(=O)c1ccc(-c2cc(C(F)(F)F)[nH]n2)o1 (stereo unspecified) | -
COCCNC(=O)CCn1c(=O)c2cc(OC)c(OC)cc2n(CC(=O)Nc2ccccc2C)c1=O | -
CN(CCCOc1ccccc1Cl)C(=O)CCc1cn[nH]c1 | -
Cc1ccc2nc(-c3ccc(NC(=O)C(F)(F)F)cc3)sc2c1 | -
CN(Cc1ccccc1)C(=O)CSc1c2c(nc3ccc(Cl)cc13)CCCC2 | -
NC(CO)C(=O)NNCc1ccc(O)c(O)c1O (stereo unspecified) | 3.05!
Cc1cc(NC(=O)C2CCCN(S(=O)(=O)c3ccc(Br)s3)C2)ccc1Br (stereo unspecified) | -
COc1ccc(CN2CCC(O)C(C(=O)O)C2)cc1OCc1ccccc1 (stereo unspecified) | -
CCc1ccc(C(=O)N2CC(CO)C(CN(C)CCO)C2)cc1 (stereo unspecified) | -
O=C(NCCc1cn[nH]n1)c1sccc1S(=O)(=O)N1CCCC1 | -
CCc1ccc2occ(CC(=O)Nc3ccc(C)c(C)c3)c2c1 | 3.4
COc1ccccc1NC(=O)CSc1oc(-c2ccco2)nc1S(=O)(=O)c1ccc(C)cc1 | -
Cc1ccc(CCC(=O)N2CCC3(CCC(=O)N(CC(=O)O)C3)CC2)cc1 | -
CCCCN(CCCNC(=O)c1cc(Nc2cccc(SC)c2)nc2ccccc12)Cc1ccccc1 | 3.2
C=CCC(CC=C)(CNC(=O)C(=O)Nc1cccc(C(F)(F)F)c1)c1ccccc1 | 3.71
Cc1nn(C)c(C)c1CCC(=O)N1CCCC2(CCc3cn[nH]c32)C1 (stereo unspecified) | -
Cc1noc(-c2ccc(S(=O)(=O)NCC(CO)Cc3ccco3)o2)c1C (stereo unspecified) | -
Cc1cc(C)cc(NC(=O)CSc2oc(-c3ccco3)nc2S(=O)(=O)c2ccccc2)c1 | -
COc1ccccc1C(=O)Nc1ccc(OCc2cc(=O)n3cc(C)sc3n2)cc1 | -
CCOc1ccc(-n2c(=O)c3c(C)c(C)sc3n(CC(=O)N(CC)Cc3ccccc3)c2=O)cc1 | -
O=C(c1cn[nH]c1-c1ccccc1)N1CCC(n2cnnc2)CC1 | -
COc1ccc2[nH]cc(CCNC(=O)Cn3nc(C)cc3N)c2c1 | -
CC(=O)N1CCCC1C(=O)N1CCCN(Cc2cnc(C)cn2)CC1 (stereo unspecified) | -
N#C/C(=C\c1ccc(Cl)cc1)c1nc2ccccc2[nH]1 | -
O=C(NCCn1ccnc1)c1ccc2c(c1)n(CC1CC1)c(=O)n2C1CCCCC1 | -
SMILES | fixLJ activator
O=C(C1CC1)N1CCc2cc(Br)cc(S(=O)(=O)N3CCN(c4cccc(Cl)c4)CC3)c21 | -
C=CCN1CCN(C(=O)c2cccc(-c3ccc(C(N)=O)s3)c2)CC1 | -
O=C(O)c1cnc(NCCN2CCC(c3ccccc3)C2)c(Cl)c1 (stereo unspecified) | -
COc1cccc(-c2nnc(-c3cc4cc(Cl)ccc4oc3=O)o2)c1 | -
CCOc1ccc(-n2c(=O)c3c(C)c(C)sc3n(CC(=O)c3ccccc3)c2=O)cc1 | 3.22
CCN(Cc1ccncc1)C(=O)c1csc2c1CCN(Cc1c(C)noc1C)C2 | -
Cc1cc(CC(C)NC(=O)C=Cc2cnc(N(C)C)nc2)n[nH]1 (stereo unspecified) | -
CCOC(=O)C1CCN(C(=O)Cn2ncc3c4ccccc4n(Cc4ccccc4)c3c2=O)CC1 | -
O=C(Cn1ncc2c3ccccc3n(Cc3ccc(Cl)cc3)c2c1=O)N1CCCCCC1 | 6.38
COc1ccccc1CN1CC(C(=O)Nc2nnc3nc(C)ccn23)CC1=O (stereo unspecified) | -
COc1ccc(Nc2cc(C(=O)NCCc3ccc(C)cc3)c3ccccc3n2)c(OC)c1 | -
CC1CCCCN1C1CN(C(=O)NCc2cccc(-n3cccn3)c2)C1 (stereo unspecified) | -
CNc1nc(-c2cccc(C(=O)NC(C)c3c(C)n[nH]c3C)c2)ncc1F (stereo unspecified) | -
Fc1ccc(NCc2nc3ccccc3n2CCOc2ccccc2Cl)cc1 | 3.3
COc1ccc(Nc2cc(C(=O)NCCCN(C)C3CCCCC3)c3ccccc3n2)cc1 | -
CCc1ccc2nc(C)cc(C(=O)N3CCN(C4CCCC4)C(=O)C3)c2c1 | -
O=C(Cn1ncc2c3ccccc3n(Cc3ccccc3F)c2c1=O)N1CCCCC1 | -
CCCCN(C)CCCNC(=O)Cn1ncc2c3ccccc3n(Cc3cccc(Cl)c3)c2c1=O | 6.4
COc1ccc(NC(=O)CSc2oc(-c3ccco3)nc2S(=O)(=O)c2ccccc2)c(OC)c1 | 6.81
CCN(CC)CCCNC(=O)Cn1ncc2c3ccccc3n(Cc3ccccc3)c2c1=O | -
O=C(O)c1ccccc1Nc1cccc(C(F)(F)F)c1 | -
Cc1nc2ccc(C(=O)N3CCCC4(CCc5cn[nH]c54)C3)cc2[nH]1 (stereo unspecified) | -
O=C1c2ccccc2-c2onc3c(NCCO)cc(NC4CCCCC4)c1c23 | -
CCn1cnnc1CN1CCC(CNC(=O)C2CCc3ccccc32)CC1 (stereo unspecified) | -
